Measured values reported in PubChem BioAssay AID1117319 (Southern Research Institute, 2015).
Hit rate of the full screen: of about 260,000 compounds, about 1,500 (0.58%) were called active. Another 5% or so got no clear call; they are omitted.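 How the source made its calls: active means inhibition above a set limit at one or more doses, reproduced on every date tested; inconclusive means results disagree between test dates, or hit never tested in dose response; inactive means the rest.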 A selection follows. Entries with a potency or affinity are not part of this list.

Target: Virion infectivity factor (Human immunodeficiency virus type 1 group M subtype B (isolate BH10)) + Virion infectivity factor (Human immunodeficiency virus type 1 group M subtype B (isolate BRU/LAI)) + Virion infectivity factor (Human immunodeficiency virus type 1 group M subtype B (isolate PCV12)) + Virion infectivity factor (Human immunodeficiency virus type 1 group M subtype B (isolate HXB2)) + DNA dC->dU-editing enzyme APOBEC-3G (Homo sapiens) (UniProt P69720+P69721+P69722+P69723+Q9HC16)
Experiment: HIV-1 Vif–A3G interaction blockers – biochemical, TR-FRET, GST-Vif 1-94, biotin-A3G peptide, dose response retest, primary screen (AID 1117319);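 further: Vif residues 1-94 fused to GST binding biotinylated APOBEC3G peptide 110-148; 0% = full assay without inhibitor and 100% = GST in place of GST-Vif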
Details: TR-FRET GST-Vif / biotin-A3G peptide binding; hits give high values

inhibition, inactive:
COc1cccc(CC(NC(C)=O)C(=O)NC2CCN(S(=O)(=O)c3ccc(F)cc3)CC2)c1OC (stereo unspecified) -17.6%, CCCCn1c(N)c(N(CCOC)C(=O)CCCc2nc3ccccc3c(=O)[nH]2)c(=O)[nH]c1=O -0.43%, COc1ccc(CC(=O)NCCS(=O)(=O)N2CCN(c3ccccc3OC)CC2)cc1 -3.77%, CCOc1ccc(CCNC(=O)COC(=O)Cc2c[nH]c3ccccc23)cc1OCC 2.44%, CCOCCCNCc1cccc(OC)c1 -0.48%, CN1CCN(S(=O)(=O)c2ccc(Oc3ccc(Br)cc3F)nc2)CC1 -0.65%, COc1cccc(CC(=O)OCC(=O)c2cc(OC)ccc2OC)c1 18.9%, Cc1cc(C)cc(N2CN=c3s/c(=C\c4ccco4)c(=O)n3C2)c1 3.97%, CC(=O)Nc1ccc(NC2=C(Cl)C(=O)c3ccccc3C2=O)cc1 11.5%, O=C1C(Cl)=C(Nc2ccccc2)C(=O)c2ccccc21 -1.3%, CCC(=O)Nc1c(C)cc(C)cc1Cl 1.1%, CCNC1=C(Cl)C(=O)c2ccccc2C1=O 2.59%, CN(C)c1ccc(NC2=C(Cl)C(=O)c3ccccc3C2=O)cc1 20.1%, CCCC(=O)Nc1ccccc1NC(=O)CCC 16.5%, O=C(Nc1ccc2cn[nH]c2c1)c1c(Cl)cccc1Cl 2.79%, O=C1C(Cl)=C(NC(=O)c2ccccc2)C(=O)C(Cl)=C1NC(=O)c1ccccc1 20.2%, CC(c1ccccc1)C1NC(C(=O)O)CS1 (stereo unspecified) -0.34%, Cc1ccc(CN2CCSc3ccc(C(=O)NCc4cccnc4)cc32)cc1 -7.4%, COc1ccc(C(=O)/C=C2/C(=O)Nc3ccccc32)cc1 11.7%, Cc1[nH]n(-c2ccccc2)c(=O)c1/C=C1\C=NN=C1c1ccccc1 -6.22%, COC(=O)c1c(NC(=O)c2nc3nc(C)cc(C(F)F)n3n2)sc2c1CCC2 -2.56%, CCN(CC)C(=O)c1sc(NC(=O)C(Sc2ccccc2)c2ccccc2)c(C(=O)OC(C)C)c1C (stereo unspecified) -1.62%, CC(/C=N/n1c(-c2ccccc2)n[nH]c1=S)=C\c1ccco1 29%, C(/C=C/c1ccco1)=N/N1CCN(c2ccccc2)CC1 18.8%, Cc1cc(-c2n[nH]c(=S)n2/N=C/c2ccc(C)o2)n[nH]1 27.9%, C(=C\c1ccccc1)/C=N/n1cnnc1 17.7%, S=c1[nH]nc(-c2cccnc2)n1/N=C/C=C/c1ccccc1 32.9%, Cc1cccc(-c2n[nH]c(=S)n2/N=C/c2ccco2)c1 -4.06%, CC(/C=N/n1c(-c2ccc(Cl)cc2)n[nH]c1=S)=C\c1ccco1 27.8%, S=c1[nH]nc(-c2cccnc2)n1/N=C/c1ccco1 3.51%, O=C(COC(=O)Cn1cnc2ccccc21)Nc1ccc(F)c(F)c1 -4.98%, C=CCSc1nnc(CNC(=O)c2ccccc2C)n1C(C)C 4.54%, CC(NC(=O)C(=S)N1CCN(C)CC1)c1ccccc1 (stereo unspecified) 0.7%, C=CCN1/C(=C2/SC(=S)N(C)C2=O)Sc2ccccc21 11.3%, CCc1noc(C)c1C(=O)OC(C)C(=O)Nc1ccccc1OC (stereo unspecified) 3.88%, COc1cccc(-c2nn(C)c3sc(C(=O)NCc4ccc5c(c4)OCO5)cc23)c1 -2.11%, Cn1nc(-c2ccccc2F)c2cc(C(=O)Nc3ccc4c(c3)OCCO4)sc21 -1.77%, Cc1nn(CC(=O)NC2CCS(=O)(=O)C2)c(C)c1[N+](=O)[O-] (stereo unspecified) -7.13%, Cc1cc(S(=O)(=O)N2CCOCC2)ccc1OCC(=O)N1CCCCC1 25.7%, Cc1ccc(NC(=O)CCNS(=O)(=O)c2cccc3nonc23)cc1 2.21%, CCc1cccc(NC(=O)CCNS(=O)(=O)c2cccc3nonc23)c1 9.44%, CC(C)Cn1c2c(c(=O)[nH]c1=O)C(NS(=O)(=O)c1ccc(Cl)cc1)(C(F)(F)F)C(=O)N2 (stereo unspecified) -5.6%, COc1cccc(C(=S)N2CCCC2)c1OC 0.47%, O=C1C2CCCN2C(=O)N1CCCCN1CCN(c2ccc(F)cc2)CC1 (stereo unspecified) -0.87%, O=C1C2CCCN2C(=O)N1CCCN1CCN(c2ccc([N+](=O)[O-])cc2)CC1 (stereo unspecified) -0.31%, COc1cccc(-n2nc(C(N)=O)c(O)cc2=O)c1 -7.89%, CC(=O)NNc1ncnc2ccccc12 16%, O=C(O)CCC(=O)NNc1ncnc2ccccc12 -0.06%, Cc1cc(N/N=C/c2ccncc2)nc2ccccc12 8.69%, COC(=O)CC1SC(=O)NC1=Nc1ccc(C)cc1 (stereo unspecified) 19.1%, CCCCn1c(N)c(N(CCOC)C(=O)c2ccc(OCc3c(C)noc3C)cc2)c(=O)[nH]c1=O 5.41%, O=C(CSc1ncnc2sccc12)Nc1ccccc1 -6.5%, O=C(CSc1ncnc2sccc12)Nc1ccccc1F -5.44%, Cc1ccc2c(c1)C(c1ccccc1)CC(=O)O2 (stereo unspecified) -9.94%, Nn1c(SCC(=O)Nc2ccc3c(c2)OCO3)nnc1C(F)(F)F 1.55%, O=C(O)CSc1nnc(-c2ccncc2)n1C1CCCCC1 -0.35%, Cn1c(SCCC#N)nnc1-c1ccc(F)cc1 11.1%, C/C(=C\C(=O)c1ccc(C)cc1)Nc1ccc(N2CCOCC2)cc1 11.1%, COc1ccc2nc(C)cc(Nc3ccccc3OC)c2c1 -8.19%, Cc1cccc(S(=O)(=O)c2c(C)cc(C)nc2Cl)c1 -4.17%, COc1ccc(CN2CCN(c3nc4ccccc4s3)CC2)cc1 -11.5%, Cc1ccc(CN(Cc2ccccc2)C(=S)Nc2ccccc2C)o1 13.2%, CC(=O)N(C)/C=C1\Sc2ccccc2C1=O 1.33%, CN(C)/C=C1/Sc2ccccc2C1=O -7.14%, CCOC(=O)C(CC(=O)O)N1CCCCC1 (stereo unspecified) -2.07%, Cc1ccc(C(=O)Nc2ccc(F)cc2)o1 -0.54%, Cc1ccc(C(=O)Nc2ccc(CC(=O)O)cc2)o1 1.07%, CCOC(=O)c1ccc(N/C=C/C(=O)C(C)(C)C)cc1 5.83%, COc1ccc(N/C=C/C(=O)C(C)(C)C)cc1 -3.89%, CCN(CC(=O)Nc1c(F)cccc1F)C(=O)C1CC(=O)N(CCc2ccccc2)C1 (stereo unspecified) 5.22%, CN(CCC#N)C(=O)CC1(Cc2ccccc2)CCOC(C)(C)C1 (stereo unspecified) -1.26%, Cc1cccc(Nc2c([N+](=O)[O-])ccc3nonc23)c1C -5.88%, Cc1cc(C)cc(NC2=NCC(=O)N2Cc2ccccc2)c1 2.08%, CCOCCCNC(=O)Cn1cnc2c(cnn2-c2ccc(F)cc2)c1=O -2.53%, Cc1ccccc1N(C=O)c1ccccc1C -8.26%, COc1cccc(OCCNS(=O)(=O)c2cccc([N+](=O)[O-])c2)c1 -4.86%, CCOc1cccc(CN2CCN(c3cccc(C(F)(F)F)c3)CC2)c1O 28.2%, Oc1c(CN2CCOCC2)cc(COCc2ccccc2)c2cccnc12 29.4%, O=[N+]([O-])c1cc(F)c2cccnc2c1O 18.9%, O=[N+]([O-])c1cc(Cl)c2cccnc2c1O -6.11%, O=[N+]([O-])c1cc(CN2CCN(c3ccccc3)CC2)c(O)c2ncccc12 12.7%, Cc1ccc([N+](=O)[O-])c2cccnc12 1.02%, Oc1c(Cl)cc(CN2CCCCC2)c2cccnc12 10.4%, O=[N+]([O-])c1ccc(O)c2cccnc12 -6.29%, CCOC(=O)c1cc(-c2cccs2)[nH]n1 3.68%, O=C1C(c2ccccc2)c2ccccc2N1Cc1ccccc1 (stereo unspecified) -2.08%, CCOc1ccc(OCCn2ccnc2)cc1 -0.21%, Cc1nc2ccc(NS(=O)(=O)c3cccc([N+](=O)[O-])c3)cc2s1 -2.07%, COCCNC(=O)Nc1ccc2nc(C)sc2c1 3.2%, O=C(Nc1ccc2nc(-c3cccs3)c(-c3cccs3)nc2c1)NC1CC1 -3.31%, OCCCNC(=S)Nc1ccc2nc(-c3ccccn3)c(-c3ccccn3)nc2c1 16.7%, O=C(Nc1ccc(N2CCOCC2)cc1)Nc1ccc2nc(-c3ccco3)c(-c3ccco3)nc2c1 16%, O=C(NCCO)Nc1ccc2nsnc2c1 13.2%, COCCNC(=O)Nc1ccc2nc(-c3cccs3)c(-c3cccs3)nc2c1 13.9%, Cc1nc2ccc(NC(=O)NCCCO)cc2s1 -2.1%, O=C(Nc1ccc2nsnc2c1)NC1CCCCC1 -12.3%, COc1cc2[nH]c(=O)c(C(=O)NCc3ccc(C)cc3)c(O)c2cc1OC -8.1%, O=C1NC[C@H](c2ccccc2)N(CCc2cc(C(F)(F)F)cc(C(F)(F)F)c2)C1=O -3.13%, COC(=O)c1sc2nc(C)c([N+](=O)[O-])c(C)c2c1N 6.2%, CC(C)c1nnc(NC(=O)CC(=O)Nc2ccccc2C(=O)O)s1 15.4%, CCOC(=O)c1c(NC(=O)COC(=O)CCOc2ccc(OCC)cc2)sc(C(=O)N(C)C)c1C -2.2%
